Screens (PubChem BioAssay)
GPR151 ag: activates the human receptor GPR151; AID 1508602; Q8TDV0; 1% of 650,000 active; PathHunter beta-arrestin GPR151 cells, luminescence; activation, % at 11.2 µM; in the data active = activation above about 4.9%
FBW7 act: activators of human E3 ligase FBW7 | AlphaScreen FBW7–phospho-cyclin E peptide binding, activator screen | normalized activity (activation), % at 26.1 µM | 0.13% of 650,000 active; in the data active = normalized activity above about 1.9%;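 also: purified mutant Fbw7 with reduced substrate affinity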
MITF primary: inhibitors of human MITF; 0.91% of 650,000 active; AID 1259374; AlphaScreen MITF homodimerization, bead proximity signal; inhibition, % at 2.6 µM; O75030; in the data active = inhibition above about 50%
TEAD-YAP inh: TEAD-YAP interaction inhibition. AID 1259422. inhibition, % at 9.12 µM. HEK-TIYL cells, TEAD-Gal4/YAP UAS-luciferase luminescence. 1.4% of 640,000 active; in the data active = inhibition above about 32%
MITF confirm: confirmation of human MITF inhibitors | AlphaScreen MITF homodimerization, biotin/His-MITF beads | 16% of 4,700 active | AID 1259372 | inhibition, % at 2.6 µM | shares compounds with MITF primary;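 active = inhibition above a cutoff derived from the DMSO control wells, cut at about 28% in these data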;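 also: inhibitors lower the bead chemiluminescence by keeping MITF from dimerizing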
AS interf ctr: optically interferes with AlphaScreen signal | 7.6% of 4,700 active | LysRS AlphaScreen counterscreen, signal interference, triplicate | AID 1259376 | shares compounds with MITF primary | inhibition, % at 2.6 µM;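 active = inhibition above a cutoff derived from the DMSO control wells, cut at about 30% in these data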
Of the large screens only hits and unclear results are named; the others gave an inactive call (follow-up assays come after a bar, where shown). Compounds with a hit are over-represented: about 3.5% of the library has one in this group of screens.

CCCCC1=NN2C(=N)/C(=C/c3ccc(OCCOc4ccc(C)c(C)c4)cc3)C(=O)N=C2S1	none
O=C(Nc1ccc(F)cc1)C1CC(=O)N(Cc2ccc(Cl)cc2)C(=Nc2ccccc2)S1 (centres undefined)	none
COc1ccc2c(c1)CC(c1nc3ccc(-c4cn[nH]c4)cc3[nH]1)NC2 (centres undefined)	none
Cc1ncc(CO)c(/C=N/NC(N)=S)c1O	MITF primary 104.7 | MITF confirm inactive | AS interf ctr inactive
O=C(Nc1ccc2c(c1)OCO2)c1cccc(Nc2ccc3ncccc3c2)c1	none
CC1=C(C(=O)N2CCOCC2)C(c2ccc(Cl)cc2)NC(=S)N1 (centres undefined)	none
O=C1N=C(N2CCCC2)S/C1=C/c1ccc(O)cc1	none
O=CNC(c1ccc(Cl)cc1)c1ccc(Cl)cc1	none
O=C(NNC(=S)Nc1ccccc1C(F)(F)F)c1ccccn1	MITF primary 112.9 | MITF confirm 103.6 | AS interf ctr 100.2
CCOc1ccc(NCC(=O)Nc2ccc(F)cc2)cc1	MITF primary 68 | MITF confirm inactive | AS interf ctr inactive
C=CCc1ccccc1OCCCNCCOC	MITF primary 59 | MITF confirm inactive | AS interf ctr inactive
CCC(=O)NC(c1cccs1)c1ccc2ccccc2c1O (centres undefined)	none
CCOc1ccc(OCCCN2CCN(C)CC2)cc1	MITF primary 79 | MITF confirm inactive | AS interf ctr inactive
C#CCN1C(=O)S/C(=C/c2ccc(C)o2)C1=O	none
Cc1ccc2c(c1)N(CC(=O)OC(CC(C)C)C(=O)NC1CCCC1)C(=O)CO2 (centres undefined)	MITF primary 54 | MITF confirm inactive | AS interf ctr inactive
CN(CCc1ccccn1)Cc1cccc(Cl)c1	MITF primary 51 | MITF confirm inactive | AS interf ctr inactive
CCN(CC)c1ccc(NC(=O)c2ccccc2NC(=O)c2ccc([N+](=O)[O-])cc2)cc1	none
COc1ccc(Br)cc1CN(C)CCc1ccccn1	none
CC1CN(CCOc2cccc3ccccc23)CC(C)O1 (centres undefined)	MITF primary 57.5 | MITF confirm inactive | AS interf ctr inactive
CCOC(=O)CCCC/C(=N\O)c1[nH]c(=O)[nH]c1C	MITF primary 98.7 | MITF confirm 97.1 | AS interf ctr 64.9
COc1ccccc1N1CCN(Cc2nnnn2C(C)(C)C)CC1	none
O=C(c1ccc([N+](=O)[O-])cc1)N1CCN(Cc2ccccc2Br)CC1	MITF primary 58 | MITF confirm inactive | AS interf ctr inactive
C=CCNCCOc1ccc(Br)cc1Cl	MITF primary 56 | MITF confirm inactive | AS interf ctr inactive
COc1cccc(CC(C2CCN(C(=O)CSC)CC2)N(C)Cc2ccccn2)c1 (centres undefined)	MITF primary 52.2 | MITF confirm inactive | AS interf ctr 33.6
CC1CCCN(C(=O)C2CCN(Cc3cccc(Br)c3)CC2)C1 (centres undefined)	MITF primary 62 | MITF confirm inactive | AS interf ctr inactive
COc1ccc(CCNc2cc(-c3c(C)nn(C)c3C)ncn2)cc1	none
CN(C)CCCN(CCCN(C)C)Cc1ccc(F)cc1	MITF primary 63.7 | MITF confirm inactive | AS interf ctr inactive
Clc1ccccc1CN1CCN(C2CCCC2)CC1	MITF primary 74 | MITF confirm inactive | AS interf ctr inactive
COC(=O)CN1C(=S)N(C)C(=O)/C1=C/c1ccc(C)cc1	none
COCCNc1c(-c2ccccc2)nc2ccc(C)cn12	none
CN1CCN(CCCCOc2cccc(C=O)c2)CC1	MITF primary 61 | MITF confirm inactive | AS interf ctr inactive
CCOc1ccccc1CN1CCN(Cc2cc(=O)c3ccccc3[nH]2)CC1CCO (centres undefined)	TEAD-YAP inh 48
CS(=O)(=O)N1CCN(Cc2cccc(Br)c2)CC1	MITF primary 63 | MITF confirm inactive | AS interf ctr inactive
CN(C(=O)CSc1nncn1-c1ccccn1)C1CCCCC1	none
Cc1ccc(C(C)C)c(OCC(=O)Nc2ccc3c(c2)oc2ccccc23)c1	none
O=[N+]([O-])c1c(N2CCCCCC2)ncnc1N1CCCCCC1	none
CCOCCC(=O)Nc1nc2c(s1)CCCC2	none
COc1cc(CN2CCN(Cc3ccccc3C)CC2)c([N+](=O)[O-])cc1OC	MITF primary 74.8 | MITF confirm inactive | AS interf ctr inactive
Fc1ccc(-c2cc(NCCCn3ccnc3)nc(-c3cccnc3)n2)cc1	MITF primary 54.2 | MITF confirm 31.4 | AS interf ctr 38.6
Cc1ccc(OCC(=O)Nc2ccccn2)c(C)c1	TEAD-YAP inh 96
COc1cc(Nc2cc(N3CCCC3)c3noc4c3c2C(=O)c2ccccc2-4)cc(OC)c1OC	none
O=C(c1cc(Cc2ccccc2)no1)N1CCCC1	MITF primary 53 | MITF confirm inactive | AS interf ctr inactive
COc1cccc(CN(CCCO)C(=O)Nc2ccc(-c3cn[nH]c3)cc2OCCCO)c1	none
CCN(CC)S(=O)(=O)c1cccc(C(=O)OCC(=O)c2cccs2)c1	none
OCCNc1ccnc(Nc2nccc3ccccc23)n1	MITF primary 71 | MITF confirm inactive | AS interf ctr 37
O=S(=O)(Cc1ccc(Cl)cc1)NCCN1CCOCC1	MITF primary 72 | MITF confirm inactive | AS interf ctr inactive
O=C(CNCCc1ccc(Cl)cc1)Nc1ccc(C(=O)N2CCCCC2)cc1	MITF primary 58.3 | MITF confirm inactive | AS interf ctr inactive
CCn1c2ccccc2c2cc(NC(=O)CSc3nnc(-c4ccccn4)n3N)ccc21	none
O=C(NNC(=S)Nc1ccc(Cl)c(Cl)c1)c1ccccn1	MITF primary 113.6, TEAD-YAP inh 39.3 | MITF confirm 109.9 | AS interf ctr 100.2
COc1ccc(OCCN2CCN(S(=O)(=O)c3ccc4c(c3)OCCO4)CC2)cc1	MITF primary 85 | MITF confirm inactive | AS interf ctr inactive
O=C(Nc1nnc(-c2ccccc2)s1)C12CC3CC(CC(C3)C1)C2	none
COc1cc(Nc2nc(Nc3cccnc3)nc3c2ncn3-c2ccsc2)cc(OC)c1OC	none
CCOc1ccccc1OCCCN1CCN(CC)CC1	MITF primary 67 | MITF confirm inactive | AS interf ctr inactive
O=C(c1ccc(S(=O)(=O)c2cccc(Cl)c2)c([N+](=O)[O-])c1)N1CCN(c2ccc(F)cc2)CC1	none
CCCNC(=O)c1cc(NCc2ccc3c(c2)OCO3)nc2ccccc12	none
CC1=CC(C)(C)N(C(=O)CNCCN2CCOCC2)c2cc(C)ccc21	MITF primary 59 | MITF confirm inactive | AS interf ctr inactive
CC1CCC(N2CCN(Cc3ccccc3[N+](=O)[O-])CC2)CC1 (centres undefined)	MITF primary 69.3 | MITF confirm inactive | AS interf ctr inactive
COc1cc(Nc2nc(Nc3ccccc3)nc3nc[nH]c23)cc(OC)c1OC	none
